From PubChem BioAssay (NCI)
This is part of a sample that, as a whole, favours compounds with a hit. Of some 79,000 tested, about 15% had one in any assay. Active and inactive are the calls of the source. Cut-off read from the data, not from the text of the source: active = growth inhibition above about 70%; inactive = the rest.

Experiment: NCI Yeast Anticancer Drug Screen. Data for the sgs1 mgt1 strain (AID 161);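 note: 0% = growth of cultures given vehicle only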
Conditions: S. cerevisiae sgs1 mgt1 strain, at 5.0 µM (retest, dose inferred, filed as 0.5), active compounds read high
Description: Growth inhibition of yeast strains with defined genetic alterations is measured as a screen for potential anti-cancer activity. Selected strains with alterations in DNA damage repair or cell cycle control were exposed to compounds and growth inhibition was measured relative to vehicle treated controls. The strain used in this assay is sgs1 mgt1

Row | Structure (SMILES) | growth inhibition
1 | CC[C@@H]1C(=O)OC[C@@H]1Cc1cncn1C | 7% (inactive)
2 | Nc1ccc(Br)cc1C(=O)c1ccccc1 | 32% (inactive)
3 | COc1ccc(CC2C(=O)NC(C)C(=O)N(C)C3C(=O)N(C)C(Cc4ccc(O)c(c4)Oc4ccc(cc4)C3O)C(=O)NC(C)C(=O)NC(C)C(=O)N2C)cc1 (stereo unspecified) (tested in a mixture with another compound) | 37% (inactive)
4 | CC1CCC2(OC1)OC1C(O)C3C4CCC5CC(OC6OC(CO)C(OC7OC(CO)C(O)C(OC8OCC(O)C(O)C8O)C7OC7OC(CO)C(O)C(OC8OC(CO)C(O)C(O)C8O)C7O)C(O)C6O)C(O)CC5(C)C4CCC3(C)C1C2C (stereo unspecified) | 93% (active)
5 | O=C1C=Cc2ccccc2C1=O | 30% (inactive)
6 | CC/C(=C/c1ccc(OC)cc1)[N+](=O)[O-] | 46% (inactive)
7 | CC(=O)[O-].O=C([CH-]C(=O)c1ccccc1)c1ccccc1.O=C([CH-]C(=O)c1ccccc1)c1ccccc1.[Y+3] | 42% (inactive)
8 | COc1cc(/C=C(\C)[N+](=O)[O-])cc(Br)c1O | 8% (inactive)
9 | CNP1(=O)OC(c2ccccc2)=CCN1CCCl (stereo unspecified) | 5% (inactive)
10 | [Cl-].[Cl-].[Cl-].[O-]c1cccc2cccnc12.[O-]c1cccc2cccnc12.[O]=[Mo] | 72% (active)

Same assay, conditions: S. cerevisiae sgs1 mgt1 strain, at 50.0 µM (retest, dose inferred, filed as 5.0), active compounds read high

Row | Structure (SMILES) | growth inhibition
11 | CC[C@@H]1C(=O)OC[C@@H]1Cc1cncn1C | -18% (inactive)
12 | Nc1ccc(Br)cc1C(=O)c1ccccc1 | 98% (active)
13 | COc1ccc(CC2C(=O)NC(C)C(=O)N(C)C3C(=O)N(C)C(Cc4ccc(O)c(c4)Oc4ccc(cc4)C3O)C(=O)NC(C)C(=O)NC(C)C(=O)N2C)cc1 (stereo unspecified) (tested in a mixture with another compound) | 99% (active)
14 | CC1CCC2(OC1)OC1C(O)C3C4CCC5CC(OC6OC(CO)C(OC7OC(CO)C(O)C(OC8OCC(O)C(O)C8O)C7OC7OC(CO)C(O)C(OC8OC(CO)C(O)C(O)C8O)C7O)C(O)C6O)C(O)CC5(C)C4CCC3(C)C1C2C (stereo unspecified) | 99% (active)
15 | O=C1C=Cc2ccccc2C1=O | 72% (active)
16 | CC/C(=C/c1ccc(OC)cc1)[N+](=O)[O-] | 99% (active)
17 | CC(=O)[O-].O=C([CH-]C(=O)c1ccccc1)c1ccccc1.O=C([CH-]C(=O)c1ccccc1)c1ccccc1.[Y+3] | 42% (inactive)
18 | COc1cc(/C=C(\C)[N+](=O)[O-])cc(Br)c1O | 91% (active)
19 | CNP1(=O)OC(c2ccccc2)=CCN1CCCl (stereo unspecified) | -1% (inactive)
20 | [Cl-].[Cl-].[Cl-].[O-]c1cccc2cccnc12.[O-]c1cccc2cccnc12.[O]=[Mo] | 72% (active)

Same assay, conditions: S. cerevisiae sgs1 mgt1 strain, at 50.0 µM, active compounds read high

Row | Structure (SMILES) | growth inhibition
21 | COc1cc2c[n+](C)c3c4cc5c(cc4ccc3c2cc1OC)OCO5 | -28.1% (inactive)
22 | C=CCC1(CC=C)C(=O)N(C)C(=O)N(C)C1=O | -6.75% (inactive)
23 | CC[C@@H]1C(=O)OC[C@@H]1Cc1cncn1C | -20.9% (inactive)
24 | NS(=O)(=O)c1ccc([As](=O)(O)O)cc1 | 5% (inactive)
25 | COc1ccc(-c2c[se]c(=S)s2)cc1 | -7.35% (inactive)
26 | Nc1ccc(Br)cc1C(=O)c1ccccc1 | 99.2% (active)
27 | CN(C)P(=O)(N(C)C)N(C)CO | 25.4% (inactive)
28 | COc1ccc(CC2C(=O)NC(C)C(=O)N(C)C3C(=O)N(C)C(Cc4ccc(O)c(c4)Oc4ccc(cc4)C3O)C(=O)NC(C)C(=O)NC(C)C(=O)N2C)cc1 (stereo unspecified) (tested in a mixture with another compound) | 86.3% (active)
29 | CC1CCC2(OC1)OC1C(O)C3C4CCC5CC(OC6OC(CO)C(OC7OC(CO)C(O)C(OC8OCC(O)C(O)C8O)C7OC7OC(CO)C(O)C(OC8OC(CO)C(O)C(O)C8O)C7O)C(O)C6O)C(O)CC5(C)C4CCC3(C)C1C2C (stereo unspecified) | 93.8% (active)
30 | O=C1C=Cc2ccccc2C1=O | 88.2% (active)
31 | CC(C)CCN(CCC(C)C)CC(O)c1ccc(Br)cc1 (stereo unspecified) | 6.1% (inactive)
32 | CCCCCCCCCCCCCCCCCCC[As](=O)(O)CCCCCCCCCCCCCCCCCCC | 23.4% (inactive)
33 | CC/C(=C/c1ccc(OC)cc1)[N+](=O)[O-] | 99.5% (active)
34 | CC(=O)[O-].O=C([CH-]C(=O)c1ccccc1)c1ccccc1.O=C([CH-]C(=O)c1ccccc1)c1ccccc1.[Y+3] | 93.6% (active)
35 | N[C@H](Cc1ccc2oc3cc(=O)c4ccccc4c-3nc2c1)C(=O)O | 24.7% (inactive)
36 | CN(N=O)C(=O)NC1CCCCC1 | -1.25% (inactive)
37 | COc1cc(/C=C(\C)[N+](=O)[O-])cc(Br)c1O | 91% (active)
38 | O=P(Cc1ccccc1)(Oc1ccccc1)Oc1ccccc1 | 82.2% (active)
39 | CNP1(=O)OC(c2ccccc2)=CCN1CCCl (stereo unspecified) | 58.8% (inactive)
40 | NC(=O)C(CCN1CCCCC1)(c1ccccc1)c1ccccc1 | 5.65% (inactive)
41 | [Cl-].[Cl-].[Cl-].[O-]c1cccc2cccnc12.[O-]c1cccc2cccnc12.[O]=[Mo] | 89.2% (active)
